USP30 block – blocks human USP30 ubiquitin-rhodamine cleavage; purified USP30, Ub-rhodamine cleavage fluorescence; Q70CQ3; 47,000 tested, 5.3% active; inhibition, % at 25 µM
Target sequence (Q70CQ3 whole entry, looked up): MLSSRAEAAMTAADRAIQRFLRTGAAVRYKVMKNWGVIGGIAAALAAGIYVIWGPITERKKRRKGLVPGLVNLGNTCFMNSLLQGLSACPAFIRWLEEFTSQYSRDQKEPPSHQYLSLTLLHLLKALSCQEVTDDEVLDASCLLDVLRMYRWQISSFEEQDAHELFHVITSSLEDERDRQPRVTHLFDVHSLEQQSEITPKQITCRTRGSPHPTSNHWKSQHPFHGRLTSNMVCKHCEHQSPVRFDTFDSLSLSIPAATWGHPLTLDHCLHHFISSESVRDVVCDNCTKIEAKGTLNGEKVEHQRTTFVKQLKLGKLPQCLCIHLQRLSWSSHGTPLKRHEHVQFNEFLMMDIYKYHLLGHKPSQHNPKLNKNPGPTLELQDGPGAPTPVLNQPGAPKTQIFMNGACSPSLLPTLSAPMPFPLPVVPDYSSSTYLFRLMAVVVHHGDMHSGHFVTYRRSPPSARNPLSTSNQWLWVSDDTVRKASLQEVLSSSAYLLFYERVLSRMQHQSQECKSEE
USP17 block – human USP17-like deubiquitinase inhibition | purified USP17, Ub-rhodamine cleavage fluorescence, 3 h | AID 1645855 | A8MUK1 | 47,000 tested, 6.5% active | inhibition, % at 50 µM
OTUD3 block – inhibitors of human OTUD3 deubiquitinase. Q5T2D3. purified OTUD3, Ub-rhodamine fluorescence, 2 h. inhibition, % at 25 µM. 47,000 tested, 0.7% active. AID 1645858
USP28 block – inhibitors of human USP28 deubiquitinase | Q96RU2 | purified USP28, Ub-rhodamine cleavage fluorescence, 30 min | inhibition, % at 25 µM | 47,000 tested, 3% active | AID 1645857
* marks the source's active call; other numbers are inactive results; i = inactive; . = not tested or not shown. Shown are actives, neighbours in structure and some others; about 12% of the full set was active somewhere. Rule as the data show it: active = inhibition above about 30%; inactive = the rest.

SMILES | USP30 block | USP17 block | OTUD3 block | USP28 block
Cc1ccc(Cn2nnc3c(=O)n(Cc4nc(-c5ccc(C)cc5)no4)cnc32)cc1 | 15 | 34* | 2 | -3
COCC(C)N(Cc1ccccc1F)C(=O)c1cc(=O)[nH]c(C)n1 (stereo not drawn) | 12 | 2 | 14 | 11
COC(=O)C1CCN(C(=O)CC[C@H]2CNC(=O)[C@@H]3[C@@H](CCN3C3CCCCC3)N2C)CC1 | -13 | -50 | 9 | 31*
O=C(Nc1cc(F)ccc1F)c1ccc2c(c1)ncn2CCN1CCCC1 | -30 | -1 | -6 | 0
O=C(Cn1ncc2cc([N+](=O)[O-])ccc21)N1CCc2ccccc21 | -191 | -4 | -25 | -42
NC(=O)c1cccc(NC(=O)c2cc(Cl)c3c(c2)OCO3)c1 | -11 | -12 | -9 | 48*
Cc1nc(N2CCCC2)ncc1-c1cc(=O)[nH]c(NCCc2ccccc2)n1 | 64* | 50* | 5 | 5
O=C(COC(=O)c1ccc2c(c1)S(=O)(=O)N=C1CCCCCN12)NCCc1ccc(F)cc1 | 5 | . | -1 | 2
COc1ccc(-c2c(C(=O)O)sc3c2NC(=O)CC3c2cc(F)ccc2F)cc1 (stereo not drawn) | 35* | 5 | 12 | 14
COc1cc(Br)c(CC(=O)OCC(=O)c2cc(C)n(-c3ccc(Cl)cc3)c2C)cc1OC | -59 | -28 | -11 | -10
O=C(CNc1nc(Nc2ccccc2)nc(Nc2ccccc2)n1)Nc1ccccc1F | 22 | 44* | 9 | 21
Cc1ccc(-c2noc(-c3ccc(N4CCC5(CC4)OCCO5)nc3)n2)cc1 | -1 | 1 | -3 | -5
Cc1ccc(-c2c[n+](CC(=O)N(c3ccccc3)C(C)C)c3n2CCC3)cc1 | -14 | -10 | 11 | 17
O=C1CC(C(=O)Nc2cccc(Br)c2)c2ccc(F)cc2N1 (stereo not drawn) | 11 | 11 | 10 | 39*
CC(C)c1ccc(NC(=O)c2cc3ncc(Br)cn3n2)cc1 | -38 | 52* | -4 | -16
O=c1c2cnc3nc(-c4cccnc4)nn3c2ccn1CCN1CCOCC1 | 0 | 0 | 1 | 0
Cc1cc(C)cc(C(=O)NCCn2ncc3c(N4CCCC4)ncnc32)c1 | 16 | 0 | 0 | -6
COc1cc(/C=C(/C(=O)O)c2ccc(-c3ccccc3)cc2)cc(OC)c1OC | -47 | 38* | -11 | -17
CN(C)c1nc2c(c(=O)[nH]c(=O)n2C)n1CC(=O)c1ccccc1 | . | 3 | -4 | .
O=C(C1CCC1)N1CCC(c2nc3c(nnn3Cc3ccccc3Cl)c(=O)[nH]2)CC1 | 32* | 25 | 10 | 18
Cc1nnc(NC(=O)C2CCN(S(=O)(=O)c3ccc4c(c3)CCC4)CC2)o1 | 18 | -16 | 8 | 4
O=C(O)c1sc2cc(C(F)(F)F)cnc2c1-c1ccco1 | -472 | -74 | -78 | -32
O=C1CC(c2ccc(O)cc2)c2c(nc(-c3ccccc3)[nH]c2=O)N1 (stereo not drawn) | . | 35* | 0 | .
O=C(Cn1c(=O)[nH]c2ccccc2c1=O)N1CCN(c2ccc([N+](=O)[O-])cc2)CC1 | -65 | -13 | -24 | -25
Cc1cccc(OCc2nc(-c3ccnc(N4CCCC4)c3)no2)c1 | 18 | 10 | 7 | 32*
SMILES | USP30 block | USP17 block | OTUD3 block | USP28 block
CC1CCc2sc(NC(=O)c3ccccc3Oc3ccccc3)c(C(N)=O)c2C1 (stereo not drawn) | 21 | 83* | 11 | 6
COc1ccc(CNC(=O)CN(C(=O)CCC(=O)Nc2ccccn2)c2ccccc2F)cc1 | 7 | -3 | -12 | 0
O=C(Nc1ccccc1)c1cc(-c2ccncc2)n[nH]1 | 24 | -5 | 16 | 24
Cc1cc(O)c(C(c2cccc(F)c2)c2c(O)cc(C)n(C)c2=O)c(=O)n1C | 6 | 3 | 3 | 1
CC1[C@@H]2[C@@H](C(=O)N3CCOCC3)C[C@H](CN1S(=O)(=O)c1cccc(Cl)c1)N2C (stereo partly drawn) | 5 | 9 | 4 | 10
Cc1ccc(C(=O)NC(C)c2nc3ccccc3n2CC(=O)N2CCc3ccccc32)cc1 (stereo not drawn) | 63* | 76* | -38 | 25
Cc1ccccc1-c1nc2c3c(C)c(C)n(-c4ccccn4)c3ncn2n1 | -167 | -33 | -34 | -51
COc1ccc(OC)c(NC(=O)c2sc(-c3ccccc3)nc2C)c1 | 74* | 51* | 48* | 44*
COc1ccc(COC(=O)C2=C(C)NC(=O)CC2c2cccc([N+](=O)[O-])c2)cc1 (stereo not drawn) | 20 | -5 | 2 | 86*
CC(=O)c1sc(NC(=O)/C=C/c2ccccc2)nc1-c1ccccc1 | 0 | 74* | 3 | 5
O=C(COc1ncnc2ccccc12)Nc1ccc2c(c1)OC1(CCCC1)O2 | 10 | 60* | 20 | 26
COC(=O)c1cc2c(ccn2C)n1CC(=O)N1CCOCC1 | i | -156 | -106 | -126
Cc1ccc(S(=O)(=O)CCC(=O)OCC(=O)c2cc(C)n(-c3ccc4c(c3)OCO4)c2C)cc1 | 3 | 41* | 0 | 18
CCn1c(SCC(=O)NCCc2ccccc2)nnc1-c1ccc2c(c1)OCCO2 | 0 | -2 | -5 | 0
CCn1c(=O)c2cc(OC)c(OC)cc2n(CC(=O)c2ccc(OC)c(OC)c2)c1=O | 47* | 11 | 22 | 5
CN(C)C(=O)CNC(=O)c1ccc2onc(-c3coc(-c4ccccc4)n3)c2c1 | 29 | 42* | 20 | 16
O=C1OC(C(=O)Nc2nc3c(ccc4ccccc43)s2)Cc2ccccc21 (stereo not drawn) | 9 | 39* | 15 | 6
CNc1ncc(CN2CCc3cc(OC)c(OC)cc3C2c2ccncc2)cn1 (stereo not drawn) | -18 | 0 | -10 | -13
CCc1ccc(NC(=O)c2sc3ncnc(N4CCN(C)CC4)c3c2C)cc1 | -4 | -11 | 8 | 35*
CCOc1ccc(NC(=O)Cn2c(=O)n(CCC(=O)NCc3ccco3)c(=O)c3ccccc32)cc1 | 3 | 71* | 11 | 8
COc1ccc(NS(=O)(=O)c2cccc(NC(=O)CCOc3ccccc3OC)c2)cc1 | . | -3 | 3 | .
Cc1cc(N)cc(C2CN(C(=O)Cc3c(C)nn(C)c3C)CCO2)n1 (stereo not drawn) | 0 | -15 | -3 | -8
COc1ccc(NC(=O)CCNS(=O)(=O)c2ccc3c(c2)CCC(=O)N3)cc1OC | 13 | 0 | 0 | -3
Cc1ccc(-c2cc(C(=O)Nc3cccc(C)c3)[nH]n2)cc1 | -76 | -83 | -19 | -12
Cc1ccc(NC(=O)c2sc3ncn(CC(=O)N4CCN(c5ccccn5)CC4)c(=O)c3c2C)c(Br)c1 | -63 | 59* | -17 | -11
SMILES | USP30 block | USP17 block | OTUD3 block | USP28 block
COc1cccc(Cc2nc(-c3cn(-c4cccc(F)c4)nn3)no2)c1 | 36* | 17 | 23 | 32*
Cc1cccc(NC(=O)c2ccc(N3CCCC3)nn2)n1 | 5 | -3 | 0 | 11
Cc1nc(N(Cc2ccccc2)C(=O)c2ccccc2)sc1-c1ccccc1 | 12 | 4 | 9 | 6
O=S(=O)(Nc1ccccc1Cc1ccccc1)c1ccc(Cl)cc1 | 31* | 27 | 15 | 27
COc1ccc(NC(=O)Cn2c(=O)n(CCCC(=O)NC3CCCC3)c(=O)c3cc(Cl)ccc32)cc1 | -5 | -4 | -17 | -22
Cc1cccc(C(=O)Nc2nc3c(s2)CCC3)c1 | 13 | 0 | 14 | 38*
O=C(NCc1cccc(C(F)(F)F)c1)c1cc(S(=O)(=O)N2CCCCC2)ccc1N1CCOCC1 | -12 | 2 | 4 | -12
